The whole screen tested about 52,000 compounds, of which about 4,300 (8.3%) were called active. No stated cut-off is given here; in the data, active means survival mostly below about 52% (no sharp cut-off); inactive means mostly above about 56%. The full list was thinned out, with actives kept by preference.
The compounds below were run on DeltatarO mutant (assay: growth inhibition of S. aureus wild type versus tarO mutant, primary screen, teichoic acid synthesis inhibitors, RN4220, OD600 (AID 463173)). Details: OD600, 18 h, hits give low values, screened at 18.75 µg/mL (by protocol).
With `COc1ccc(C(=O)N(Cc2ccco2)Cc2ccc(C)o2)cc1` the survival was 71% (inactive).
`COc1ccc(NC(=O)c2oc3ccc(S(=O)(=O)N4CCC5(CC4)OCCO5)cc3c2C)cc1Cl` was tested, and the survival was 80% (inactive).
`Cc1cc(N2CCCC2)nc(SCC(=O)c2ccccc2)n1` was tested, and the survival was 77% (inactive).
In the case of `Cc1cccc(-c2nc(CSCC(=O)NCCc3ccc(Cl)cc3)c(C)o2)c1`, the survival is reported as -7% (active).
With `Cc1cc(C)cc(OCC(=O)Nc2ccc(-c3nc4ccccc4s3)cc2)c1` the survival was 68% (inactive).
With `Cc1cccc(NC(=O)COc2ccc3oc4c(c3c2)CCCC4)c1` the survival was 40% (active).
For `CCOc1ccc(-n2c(=O)c3c(C)c(C)sc3n(CC(=O)Nc3ccc(CC)cc3)c2=O)cc1`, the survival was 46% (active).
With `CCOc1ccc(NC(=O)C2CCCN(c3cnccn3)C2)cc1` (configuration not stated) the survival was 86% (inactive).
With `Cc1cc2ccccc2n1CCNC(=O)c1ccc(Br)cc1` the survival was 58% (inactive).
For `CCOc1ccccc1CNC(=O)CCn1cccn1`, the survival was 67% (inactive).
In the case of `Cc1cccc2cc(CN(C(=O)c3ccco3)C3CCCC3)c(=O)[nH]c12`, the survival is reported as 51% (inactive).
For `COc1cc(C(CC(=O)NCc2ccccc2)N2Cc3ccccc3C2=O)cc(OC)c1OC` (configuration not stated), the survival was 135% (inactive).
For `CCOc1cccc(C(=O)Nc2nc3c(s2)CC(C(C)(C)C)CC3)c1` (configuration not stated), the survival was 77% (inactive).
`Cc1cc(C)cc(Nc2ncnc3onc(-c4ccc(F)cc4)c23)c1` was tested, and the survival was 84% (inactive).
In the case of `O=C1CCCc2cc(S(=O)(=O)NCC3CCC(C(=O)NCc4ccccc4Cl)CC3)ccc2N1` (configuration not stated), the survival is reported as 71% (inactive).
In the case of `CCOC(=O)C1CCCN(C(=O)Cn2ncc3c(C)n(Cc4ccc(Cl)cc4)c(C)c3c2=O)C1` (configuration not stated), the survival is reported as 59% (inactive).
`O=C1COc2cc(S(=O)(=O)NCc3ccco3)c(Cl)cc2N1` was tested, and the survival was 98% (inactive).
In the case of `COc1ccccc1NC(=O)c1c(NC(=O)c2ccccc2F)sc2c1CCC2`, the survival is reported as 136% (inactive).
With `Cc1ccc(-c2nc3ccccc3s2)cc1NC(=O)COc1ccccc1` the survival was 54% (inactive).
With `CCc1ccc(-n2c(=O)c3c4c(sc3n(Cc3ccc(F)cc3)c2=O)CCCC4)cc1` the survival was 42% (inactive).
With `Cc1ccccc1-c1nc(NC(=O)CSc2ncnc3sc4c(c23)CCCC4)ns1` the survival was 92% (inactive).
`CCOC(=O)c1c(-c2ccccc2)oc2ccc(NS(=O)(=O)c3cc(C)c(C)cc3C)cc12` was tested, and the survival was 63% (inactive).
For `COC(=O)CC1Oc2ccc(C)cc2-n2cc(-c3ccc(C)cc3)nc21` (configuration not stated), the survival was 37% (active).
With `COc1ccc(CCNC(=O)CCCn2c(SCC(N)=O)nc3cc4c(cc3c2=O)OCO4)cc1OC` the survival was 72% (inactive).
With `CCC(=O)N1CCc2cc(Br)cc(S(=O)(=O)CCC(=O)NCCc3ccccc3)c21` the survival was 91% (inactive).
In the case of `CCOC(=O)c1cc(-c2ccccc2)n(CC(=O)NCc2ccc(C)cc2)c1C`, the survival is reported as 37% (active).
For `CCCCNC(=O)C1(NC(=O)Nc2ccccc2)CCCCC1`, the survival was 74% (inactive).
In the case of `O=C(c1ccco1)N1CCN(Cc2cccc(Br)c2)CC1`, the survival is reported as 95% (inactive).
For `Cc1cc(C)n(-c2nc3ccccc3nc2Nc2ccc(N(C)C)cc2)n1`, the survival was -2% (active).
In the case of `Cc1ccc(C)c(CSc2nc(-c3ccccc3F)nc3c2Cc2c(CO)cnc(C)c2O3)c1`, the survival is reported as 108% (inactive).
In the case of `CCCCSc1ncnc2c1c(-c1ccccc1)cn2-c1cccc(F)c1`, the survival is reported as 78% (inactive).
For `COc1cc(NC(=O)c2ncn(-c3ccccc3)n2)cc(OC)c1`, the survival was 63% (inactive).
For `COc1ccc(NS(=O)(=O)c2cc3[nH]c(=O)c(=O)[nH]c3cc2C)cc1Cl`, the survival was 94% (inactive).
With `CC(=O)Nc1ccc(S(=O)(=O)NCc2ccc(C(=O)NCc3ccc(Cl)cc3)cc2)cc1` the survival was 68% (inactive).
In the case of `Cc1ccc(S(=O)(=O)c2nnn3c2nc(NCc2ccc4c(c2)OCO4)c2sccc23)cc1`, the survival is reported as 113% (inactive).
`CCCCN(C)C(=O)CN1C(=O)c2cccnc2Oc2ccc(Cl)cc21` was tested, and the survival was 89% (inactive).
With `COc1ccc2nc(N(Cc3cccnc3)C(=O)c3ccc4c(c3)OCCO4)sc2c1` the survival was 65% (inactive).
`COc1cc(NC(=O)CCc2c(C)nc3c4c(C)cc(C)nc4nn3c2C)cc(OC)c1` was tested, and the survival was 74% (inactive).
With `COC(=O)C1=CN(C2CC2)C=C(C(=O)OC)C1c1ccsc1` the survival was 60% (active).
`O=c1c2c3c(sc2nnn1Cc1ccc(Br)cc1)CCCC3` was tested, and the survival was 37% (active).
`COc1ccc(CCNC(=O)CCCn2c(=O)c3ccccc3n(CC(=O)Nc3cc(Cl)ccc3C)c2=O)cc1OC` was tested, and the survival was 69% (inactive).
`COc1ccc(-n2c(SCc3nc(-c4ccc(C)cc4)no3)nnc2-c2ccncc2)cc1` was tested, and the survival was 57% (inactive).
For `Cc1ccc(C2CCN(C(=O)c3cnn(-c4ccc(C)c(C)c4)c3C3CCN(C(=O)OC(C)(C)C)CC3)C2)cc1` (configuration not stated), the survival was 90% (inactive).
`COc1cccc(-c2ccc(-c3noc(-c4ccccc4Br)n3)c(OC)n2)c1` was tested, and the survival was 37% (inactive).
With `Cc1ccnc(NC(c2ccccc2F)c2ccc3cccnc3c2O)c1` (configuration not stated) the survival was -1% (active).
In the case of `COc1ccc(-c2nc(-c3ccccc3)c(-c3ccccc3)[nH]2)cc1Br`, the survival is reported as 59% (inactive).
For `CCc1ccc(-c2nc(CN3CCC(C(=O)NCCc4ccc(C)cc4)CC3)c(C)o2)cc1`, the survival was 95% (inactive).
`COc1ccc(-c2cc(C(F)(F)F)nc(SCCC(=O)Nc3ccc(NC(C)=O)cc3)n2)cc1` was tested, and the survival was 61% (inactive).
With `COc1ccc(C(=O)Nc2nnc(S(=O)(=O)N(C)c3ccc(C)cc3)s2)cc1` the survival was 79% (inactive).
In the case of `O=C(NC1CCCCC1)c1ccc(Cn2c(SCc3cccc(F)c3)nc3cccnc32)cc1`, the survival is reported as 81% (inactive).
For `O=C(NCCc1ccccc1Cl)C1CCN(c2nc3ccccc3nc2C(F)(F)F)CC1`, the survival was 37% (active).
`CC1CCC(NC(=O)c2ccc3c(c2)N(Cc2cccc(Cl)c2)C(=O)c2ccccc2S3(=O)=O)CC1` (configuration not stated) was tested, and the survival was 74% (inactive).
With `Cc1ccc(-c2noc(CN(C3CCCCC3)S(=O)(=O)c3ccc(F)cc3)n2)cc1` the survival was 78% (inactive).
`CCOC(=O)c1c(NC(=O)C(C)Sc2cn(CCNC(=O)c3ccc(OCC)cc3)c3ccccc23)sc2c1CCC2` (configuration not stated) was tested, and the survival was 92% (inactive).
For `CC(=O)Nc1ccc(-c2nnc(SCC(=O)c3ccc([N+](=O)[O-])cc3)o2)cc1`, the survival was 66% (inactive).
In the case of `COc1ccc(Cl)cc1NC(=O)CN(c1cccc(C)c1C)S(=O)(=O)c1ccccc1`, the survival is reported as 72% (inactive).
In the case of `Cc1nn(C)c(C)c1CCNC(=O)Nc1ccccc1C(F)(F)F`, the survival is reported as 6% (active).
`CCc1cccc(NC(=O)C2CCCN(c3ncccn3)C2)c1` (configuration not stated) was tested, and the survival was 80% (inactive).
In the case of `CCOC(=O)c1cc2c(=O)n3ccccc3nc2n(CC2CCCO2)c1=NC(=O)c1ccc(C)cc1` (configuration not stated), the survival is reported as 101% (inactive).
In the case of `CC(=O)N1CCCc2cc(S(=O)(=O)N3CCCC(C(=O)Nc4cccc(Cl)c4C)C3)ccc21` (configuration not stated), the survival is reported as 67% (inactive).
In the case of `CCc1ccc(N(CC)C(=O)Cn2nc(Cc3cccnc3)c3ccccc3c2=O)cc1`, the survival is reported as 81% (inactive).
In the case of `CC1CCN(S(=O)(=O)c2ccc3c(c2)N(CC(=O)NC(C)C)C(=O)CO3)CC1`, the survival is reported as 76% (inactive).
In the case of `CN1CCN(c2oc(-c3ccc(COc4ccc(Cl)cc4)o3)nc2C#N)CC1`, the survival is reported as 45% (active).
In the case of `CC(=O)c1ccc(NC(=O)CSc2nc(C3CCCC3)nc3c2c(=O)n(C)c(=O)n3C)cc1`, the survival is reported as 78% (inactive).
For `CCOc1ccc(NC(=O)CSc2oc(-c3ccco3)nc2S(=O)(=O)c2ccccc2)cc1`, the survival was 101% (inactive).
With `O=C(c1ccco1)n1nc(-c2ccccc2)nc1NCc1ccc(F)cc1` the survival was 65% (inactive).
`CCCOC(=O)c1c(NC(=O)C2c3ccccc3Oc3ccccc32)sc2c1CCCC2` was tested, and the survival was 77% (inactive).
With `CC(C)c1ccc(NC(=O)c2ccc(CN3CC(=O)N4CCCCC4C3=O)cc2)cc1` (configuration not stated) the survival was 77% (inactive).
In the case of `Cc1cc(NC(=O)c2ccc(NC(=O)CCS(=O)(=O)c3cccs3)cc2)ccc1Br`, the survival is reported as 35% (active).
With `Cc1ccc(Cl)cc1N(C)C(=O)c1cc2c(Cl)nc3ccccc3c2s1` the survival was 54% (inactive).
`CCc1ccc2[nH]c(=O)c(CNC3CCCC3)cc2c1` was tested, and the survival was 86% (inactive).
`O=C(c1ccccc1)n1nc(-c2ccccc2)nc1NCc1ccc(F)cc1` was tested, and the survival was 12% (active).
In the case of `Cc1cccc(CCNC(=O)c2cc3c(s2)-c2c(C)cccc2OC3)c1`, the survival is reported as 83% (inactive).
In the case of `Cc1ccc2sc(-c3ccc(N)cc3)nc2c1`, the survival is reported as 12% (active).
In the case of `COCCNC(=O)CSc1nc(-c2ccc(F)cc2)[nH]c1-c1ccc(Cl)cc1`, the survival is reported as 71% (inactive).
For `Cc1cccc(N2CCn3c2nc2c3c(=O)n(CCCc3ccccc3)c(=O)n2C)c1`, the survival was 76% (inactive).
With `COC(=O)c1ccc(Oc2nc3c(c(=O)n(C)c(=O)n3C)n2Cc2ccc(Cl)c(Cl)c2)cc1` the survival was 167% (inactive).
In the case of `COc1ccccc1N1CCN(C(=O)c2cnc(N3CCOCC3)c3ccccc23)CC1`, the survival is reported as 78% (inactive).
`Cc1ccccc1C(=O)OCc1cc(=O)n2nc(-c3cccs3)sc2n1` was tested, and the survival was 117% (inactive).
With `Cc1ccc[n+](Cc2cnc(C)nc2N)c1` the survival was 83% (inactive).
With `Cc1ccccc1C(=O)N1CCCCC1CCN1CCCCC1` (configuration not stated) the survival was 80% (inactive).
For `CC(C)(C)OC(=O)N1CCC(c2c(C(=O)NCCN3CCOCC3)cnn2-c2ccc(F)cc2F)CC1`, the survival was -1% (active).
With `CS(=O)(=O)N1CCc2cc(C(=O)N3CCN(c4cccc(Cl)c4)CC3)ccc21` the survival was 49% (inactive).
`CCOC(=O)c1cc(S(=O)(=O)Nc2cc(C)c(Cl)cc2OC)[nH]n1` was tested, and the survival was 77% (inactive).
With `COc1ccc(NC(=O)c2cc(S(=O)(=O)N3CCCC(C)C3)cn2C)c(OC)c1` (configuration not stated) the survival was 87% (inactive).
In the case of `Cc1cccc(C(=O)NCc2nnc(SCC(=O)Nc3ccccc3F)n2-c2ccccc2)c1`, the survival is reported as 72% (inactive).
With `COc1ccc(Cl)c(Cn2c(NCCN)nc3c2c(=O)n(C)c(=O)n3C)c1` the survival was 56% (active).
`Cc1ccc(C(=O)CSc2nc3cc(C(=O)NC4CCCC4)ccc3c(=O)n2CC2CCCO2)c(C)c1` (configuration not stated) was tested, and the survival was 91% (inactive).
In the case of `COc1ccc(OC)c(NC(=O)CCc2nc(-c3ccc(C)cc3)no2)c1`, the survival is reported as 70% (inactive).
`CCc1nn(CC(=O)NCc2ccccc2)c(=O)c2cccn12` was tested, and the survival was 69% (inactive).
With `COc1ccc(-c2nn[nH]n2)cc1` the survival was 105% (inactive).
`On1ccc2c(Br)cncc21` was tested, and the survival was 94% (inactive).

Reference: PubChem BioAssay AID463173 (ICCB-Longwood Screening Facility, Harvard Medical School, 2010)
